# According to the supplement of paper PMC8728848:
# About 410 targets per protein were measured; listed, in parts, are those with the strongest signals and a random draw of the rest.
# B1: HysACBM (Streptococcus pneumoniae), Q54873 (protein)
# chain: KNLVENGDFGQTEDGSSPWTGSKAQGWSAWVDQKNSADASTRVIEAKDGAITISSHEKLRAALHRMVPIEAKKKYKLRFKIKTDNKIGIAKVRIIEESGKDKRLWNSATTSGTKDWQTIEADYSPTLDVDKIKLELFYETGTGTVSFKDIELVEVADQLS
# Assays:
# Assay in all cases: glycan array binding signal (z-score within array); higher = stronger binding
# Conditions in all cases: glycan notation: IUPAC condensed, linker removed
# 3dGal(b1-4)Glc = molecular target: 3dGal(b1-4)Glc
# Method in brief: (§1)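 Glycan array data came from 3228 arrays in the Consortium for Functional Glycomics database, and only arrays with an available protein sequence were kept. Glycan names were put into IUPAC-condensed notation, and columns mapping to the same glycan were averaged. The binding signal is a within-array Z-score, averaged across arrays of one protein sequence run at different concentrations or buffers and across linkers. A negative Z-score can be read as non-binding.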
# [1] = molecular target: Ara(a1-5)Ara(a1-5)Ara(a1-5)Ara(a1-5)Ara(a1-5)Ara(a1-5)Ara
# Method in brief: as §1
# [2] = molecular target: Fuc(a1-2)Gal(b1-3)[Fuc(a1-4)]GlcNAc(b1-3)[Fuc(a1-3)[Gal(b1-4)]GlcNAc(b1-6)]Gal(b1-4)Glc
# Method in brief: as §1
# [3] = molecular target: Fuc(a1-3)[3dGal(b1-4)]Glc
# Method in brief: as §1
# [4] = molecular target: Fuc(a1-3)[Gal(b1-4)]GlcNAc(b1-3)Gal(b1-4)[Fuc(a1-3)]Glc
# Method in brief: as §1
# Gal(a1-4)Gal(b1-4)GlcNAc = molecular target: Gal(a1-4)Gal(b1-4)GlcNAc
# Method in brief: as §1
# [5] = molecular target: Gal(b1-3)GalNAc(b1-4)Gal(b1-4)Glc
# Method in brief: as §1
# Gal(b1-4)GlcNAc(b1-3)Fuc = molecular target: Gal(b1-4)GlcNAc(b1-3)Fuc
# Method in brief: as §1
# [6] = molecular target: Gal(b1-4)GlcNAc(b1-3)Gal(b1-4)Glc
# Method in brief: as §1
# Gal(b1-6)GalNAc = molecular target: Gal(b1-6)GalNAc
# Method in brief: as §1
# GalNAc(b1-4)Gal(b1-4)Glc = molecular target: GalNAc(b1-4)Gal(b1-4)Glc
# Method in brief: as §1
# [7] = molecular target: Glc(a1-4)Glc(a1-4)Glc(a1-4)Glc(a1-4)Glc(a1-4)Glc(a1-4)Glc(a1-4)Glc
# Method in brief: as §1
# Glc(a1-6)Glc = molecular target: Glc(a1-6)Glc
# Method in brief: as §1
# [8] = molecular target: Glc(a1-6)Glc(a1-4)Glc(a1-4)Glc
# Method in brief: as §1
# [9] = molecular target: Glc(a1-6)Glc(a1-6)Glc(a1-6)Glc
# Method in brief: as §1
# [10] = molecular target: Glc(a1-6)Glc(a1-6)Glc(a1-6)Glc(a1-6)Glc
# Method in brief: as §1
# [11] = molecular target: Glc(b1-6)Glc(b1-6)Glc(b1-6)Glc(b1-6)Glc(b1-6)Glc(b1-6)Glc(b1-6)Glc
# Method in brief: as §1
# GlcA(b1-3)Gal = molecular target: GlcA(b1-3)Gal
# Method in brief: as §1
# [12] = molecular target: GlcA(b1-3)GlcNAc(b1-4)GlcA(b1-3)GlcNAc(b1-4)GlcA(b1-3)GlcNAc(b1-4)GlcA(b1-3)GlcNAc(b1-4)GlcA(b1-3)GlcNAc(b1-4)GlcA(b1-3)GlcNAc(b1-4)GlcA(b1-3)GlcNAc
# Method in brief: as §1
# [13] = molecular target: GlcNAc(b1-2)Man(a1-3)[GlcNAc(b1-2)Man(a1-6)]Man
# Method in brief: as §1
# [14] = molecular target: GlcNAc(b1-2)[GlcNAc(b1-4)]Man(a1-3)[GlcNAc(b1-2)[GlcNAc(b1-6)]Man(a1-6)]Man(b1-4)GlcNAc(b1-4)GlcNAc
# Method in brief: as §1
# GlcNAc(b1-3)Fuc = molecular target: GlcNAc(b1-3)Fuc
# Method in brief: as §1
# [15] = molecular target: GlcNAc(b1-3)[GlcNAc(b1-6)]Gal
# Method in brief: as §1
# [16] = molecular target: HexA6S(a1-4)GlcNS6S(a1-4)IdoA2S(a1-4)GlcNS6S(a1-4)IdoA2S(a1-4)GlcNS6S(a1-4)IdoA2S(a1-4)GlcNS6S(a1-4)IdoA2S(a1-4)GlcNS6S(a1-4)IdoA2S(a1-4)GlcNS6S(a1-4)IdoA2S(a1-4)GlcNS6S
# Method in brief: as §1
# [17] = molecular target: Kdn(a2-3)Gal(b1-3)GalNAc(b1-4)[Kdn(a2-3)]Gal(b1-4)Glc
# Method in brief: as §1
# Kdn(a2-6)Gal = molecular target: Kdn(a2-6)Gal
# Method in brief: as §1
# [18] = molecular target: Man(a1-3)Man(a1-6)[Man(a1-3)]Man(b1-4)GlcNAc(b1-4)GlcNAc
# Method in brief: as §1
# Neu(a2-6)Gal(b1-4)Glc = molecular target: Neu(a2-6)Gal(b1-4)Glc
# Method in brief: as §1
# [19] = molecular target: Neu5Ac(a2-3)4dGal(b1-4)[Fuc(a1-3)]GlcNAc(b1-3)Gal
# Method in brief: as §1
# [20] = molecular target: Neu5Ac(a2-3)6dGal(b1-4)[Fuc(a1-3)]GlcNAc(b1-3)Gal
# Method in brief: as §1
# [21] = molecular target: Neu5Ac(a2-3)Gal(b1-3)GalNAc6S(b1-4)Gal(b1-4)Glc
# Method in brief: as §1
# [22] = molecular target: Neu5Ac(a2-3)Gal(b1-3)GlcNAc(b1-3)[Fuc(a1-3)[Gal(b1-4)]GlcNAc(b1-6)]Gal(b1-4)Glc
# Method in brief: as §1
# [23] = molecular target: Neu5Ac(a2-3)Gal(b1-3)[Neu5Ac(a2-6)]GalNAc(b1-4)Gal(b1-4)Glc
# Method in brief: as §1
# [24] = molecular target: Neu5Ac(a2-3)Gal(b1-4)[Fuc(a1-3)]Glc
# Method in brief: as §1
# [25] = molecular target: Neu5Ac(a2-3)[GalNAc(b1-6)]Gal(b1-4)Glc
# Method in brief: as §1
# [26] = molecular target: Neu5Ac(a2-6)Gal(b1-4)GlcNAc(b1-3)[Neu5Ac(a2-6)Gal(b1-4)GlcNAc(b1-6)]Gal(b1-4)Glc
# Method in brief: as §1
# Neu5Ac(a2-6)Glc6S = molecular target: Neu5Ac(a2-6)Glc6S
# Method in brief: as §1
# Neu5Ac(a2-6)GlcNAc6S = molecular target: Neu5Ac(a2-6)GlcNAc6S
# Method in brief: as §1
# [27] = molecular target: Xyl(b1-2)[Man(a1-3)][Man(a1-6)]Man(b1-4)GlcNAc(b1-4)[Fuc(a1-3)]GlcNAc
# Method in brief: as §1
binder,measurement,setting,value
B1,glycan array binding signal (z-score),3dGal(b1-4)Glc,-0.091
same,glycan array binding signal (z-score),[1],-0.091
same,glycan array binding signal (z-score),[2],0.584
same,glycan array binding signal (z-score),[3],-0.091
same,glycan array binding signal (z-score),[4],0.007
same,glycan array binding signal (z-score),Gal(a1-4)Gal(b1-4)GlcNAc,-0.091
same,glycan array binding signal (z-score),[5],0.174
same,glycan array binding signal (z-score),Gal(b1-4)GlcNAc(b1-3)Fuc,0.281
same,glycan array binding signal (z-score),[6],-0.091
same,glycan array binding signal (z-score),Gal(b1-6)GalNAc,-0.064
same,glycan array binding signal (z-score),GalNAc(b1-4)Gal(b1-4)Glc,0.321
same,glycan array binding signal (z-score),[7],0.776
same,glycan array binding signal (z-score),Glc(a1-6)Glc,-0.091
same,glycan array binding signal (z-score),[8],-0.059
same,glycan array binding signal (z-score),[9],-0.091
same,glycan array binding signal (z-score),[10],-0.091
same,glycan array binding signal (z-score),[11],-0.091
same,glycan array binding signal (z-score),GlcA(b1-3)Gal,0.267
same,glycan array binding signal (z-score),[12],21.5
same,glycan array binding signal (z-score),[13],-0.091
same,glycan array binding signal (z-score),[14],0.264
same,glycan array binding signal (z-score),GlcNAc(b1-3)Fuc,-0.05
same,glycan array binding signal (z-score),[15],-0.091
same,glycan array binding signal (z-score),[16],-0.091
same,glycan array binding signal (z-score),[17],-0.091
same,glycan array binding signal (z-score),Kdn(a2-6)Gal,-0.091
same,glycan array binding signal (z-score),[18],-0.091
same,glycan array binding signal (z-score),Neu(a2-6)Gal(b1-4)Glc,0.823
same,glycan array binding signal (z-score),[19],-0.091
same,glycan array binding signal (z-score),[20],-0.045
same,glycan array binding signal (z-score),[21],-0.091
same,glycan array binding signal (z-score),[22],-0.091
same,glycan array binding signal (z-score),[23],-0.054
same,glycan array binding signal (z-score),[24],-0.091
same,glycan array binding signal (z-score),[25],-0.091
same,glycan array binding signal (z-score),[26],-0.091
same,glycan array binding signal (z-score),Neu5Ac(a2-6)Glc6S,-0.091
same,glycan array binding signal (z-score),Neu5Ac(a2-6)GlcNAc6S,-0.091
same,glycan array binding signal (z-score),[27],-0.091
